Measurements published in PubChem BioAssay.
The source made the active and inactive calls. Unless noted, how the calls were made is not given here.

Tests used:
[1] = compounds binding Alexa647 anti-His antibody – biochemical, small-molecule microarray, 635 nm fluorescence, artefact control for SMM control protein annotation, primary screen (AID 1128); settings: higher = more signal;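 further: score merges feature fluorescence with signal-to-noise for each printed compound spot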
[2] = test system: Human papillomavirus type 1a E7 protein (residues 1-88); test: HPV1a E7 small-molecule binders, primary screen, biochemical, small-molecule microarray, residues 1-88, 635 nm (AID 1129); settings: small-molecule microarray binding, fluorescence 635 nm; higher = more signal
[3] = target: Focal adhesion kinase 1 (Homo sapiens) (UniProt Q05397); test: PTK2 protein binding on printed compound slides – biochemical, small-molecule microarray, 635/667 nm fluorescence, BSA, DTT, primary screen (AID 1130); settings: 635 nm fluorescence, higher = more signal;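 further: composite of spot emission at 667 nm and signal to noise over triplicate slides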
[4] = test system: Fibrinogen (Alexa647-labelled); test: Alexa647-fibrinogen binding to printed small molecules – biochemical, small-molecule microarray, 635/667 nm fluorescence, artefact control for SMM control-protein annotation, profiling panel (AID 1131); settings: fibrinogen-A647 binding fluorescence, higher = more signal;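 further: z-score merges 667 nm fluorescence with per-spot signal-to-noise over triplicate slides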
[5] = target: Follistatin (Homo sapiens) (UniProt P19883); test: FST protein binding to printed compounds – biochemical, small-molecule microarray, 635/667 nm fluorescence, primary screen (AID 1132); settings: 635 nm fluorescence, higher = more signal
[6] = target: Fibroblast growth factor 2 (Homo sapiens) (UniProt P09038); test: basic fibroblast growth factor binding to printed compounds – biochemical, small-molecule microarray, 635/667 nm fluorescence, primary screen (AID 1133); settings: FGF2, fluorescence 635/667, higher = more signal
[7] = JC-1 mitochondrial potential readout, lung cancer cells – cell-based, A549, JC-1 fluorescence, basal, 24 h, 100 nL, profiling panel (AID 1138); settings: higher = more signal;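 further: A549 lung adenocarcinoma cells under basal conditions with no added stimulus; test concentration not given here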
Lefty1 = Lefty1 protein binding to printed compounds – biochemical, small-molecule microarray, 635/667 nm fluorescence, primary screen (AID 1139); settings: fluorescence 635/667, higher = more signal
[8] = test system: wheat germ agglutinin (Triticum aestivum), Alexa647-labelled; test: Alexa647-WGA lectin binding to printed small molecules – biochemical, small-molecule microarray, 635/667 nm fluorescence, artefact control for SMM control-protein annotation, profiling panel (AID 1140); settings: WGA-A647 binding, 635 nm fluorescence, higher = more signal;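 further: score merges 667 nm feature emission with signal to noise over triplicate slides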
[9] = target: Luciferin 4-monooxygenase (Photinus pyralis) (UniProt P08659); test: inhibition of purified Photinus pyralis luciferase – biochemical, luminescence, purified enzyme, 2006 set, primary screen (AID 1141); settings: purified firefly luciferase, SteadyGlo luminescence, 30 min; higher = more signal, called active from +8 up or from −8 down;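 further: cell-free assay with purified firefly luciferase at 100 ng per well in PBS; test concentration not given here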
[10] = test system: Wnt5a (protein binding on small-molecule microarray); test: small molecules binding Wnt5a protein – biophysical, small-molecule microarray, 635/667 nm fluorescence, primary screen (AID 1142); settings: 635 nm fluorescence, higher = more signal;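 further: fluorescence read at 667 nm with signal to noise per printed feature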
[11] = ATP-based viability of Huh7 replicon cells – cell-based, CellTiter-Glo luminescence, basal, 48 h, cytotoxicity control for HCV replication inhibitor project, primary screen (AID 1143); settings: higher = more signal, called active from +8 up or from −8 down;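 further: Huh7 hepatoma cells carrying a hepatitis C replication reporter with no stimulus; test concentration not given here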
[12] = Pseudomonas biofilm growth suppression – PAO1 strain, BacTiter-Glo luminescence, LB-PBS, primary screen (AID 1144); settings: P. aeruginosa PAO1 biofilm, 12 h, higher = more signal
[13] = basal CRE-LacZ reporter activity in PC12 – cell-based, unstimulated, primary screen (AID 1145); settings: no forskolin, luminescence, 4.5 h, higher = more signal, called active from +8 up or from −8 down
[14] = forskolin-driven CRE-LacZ activity in PC12 – cell-based, CRE-LacZ reporter, forskolin-stimulated, primary screen (AID 1146); settings: luminescence, 4.5 h, higher = more signal, called active from +8 up or from −8 down;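 further: PC12 cells with 6xCRE LacZ reporter stimulated by forskolin 10 µM; beta-galactosidase reporter signal reflecting CREB driven transcription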
[15] = target: Streptavidin (Streptomyces avidinii) (UniProt P22629); test: compounds binding control protein streptavidin – biophysical, small-molecule microarray, 635/667 nm fluorescence, artefact control for SMM compound annotation, primary screen (AID 1147); settings: higher = more signal;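 further: signal reflects streptavidin binding to arrayed compounds as a control protein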
[16] = probe aInhba binding on compound microarray – biochemical, small-molecule microarray, 635/667 nm fluorescence, primary screen (AID 1148); settings: higher = more signal;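 further: score merges 667nm spot fluorescence with signal-to-noise for antibody binding to printed compounds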
Torsin-1A (Homo sapiens) [17] = target: Torsin-1A (Homo sapiens) (UniProt O14656); test: TOR1A wild-type binding on microarray – cell lysate, small-molecule microarray, lysate, 635/667 nm, primary screen (AID 1149); settings: COS7 hTOR1A-WT lysate, 635 nm fluorescence, higher = more signal
Torsin-1A (Homo sapiens) [18] = target: Torsin-1A (Homo sapiens) (UniProt O14656); test: torsin A mutant lysate binding on microarrays – cell lysate, small-molecule microarray, COS7 lysate, 635/667 nm fluorescence, primary screen (AID 1150); settings: COS7 hTOR1A mutant lysate, 635 nm fluorescence, higher = more signal;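 further: score pools 667 nm emission and signal to noise measuring lysate protein binding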
[19] = test system: Sonic hedgehog protein (Shh); test: Sonic hedgehog microarray binding compounds – biochemical, small-molecule microarray, 635/667 nm fluorescence, primary screen (AID 1151); settings: 635 nm fluorescence, higher = more signal;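 further: Shh protein binding to compounds spotted on small-molecule microarray slides; score combines spot fluorescence intensity with signal-to-noise across triplicate slides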

Chain of Luciferin 4-monooxygenase (Photinus pyralis) (P08659 whole entry, looked up): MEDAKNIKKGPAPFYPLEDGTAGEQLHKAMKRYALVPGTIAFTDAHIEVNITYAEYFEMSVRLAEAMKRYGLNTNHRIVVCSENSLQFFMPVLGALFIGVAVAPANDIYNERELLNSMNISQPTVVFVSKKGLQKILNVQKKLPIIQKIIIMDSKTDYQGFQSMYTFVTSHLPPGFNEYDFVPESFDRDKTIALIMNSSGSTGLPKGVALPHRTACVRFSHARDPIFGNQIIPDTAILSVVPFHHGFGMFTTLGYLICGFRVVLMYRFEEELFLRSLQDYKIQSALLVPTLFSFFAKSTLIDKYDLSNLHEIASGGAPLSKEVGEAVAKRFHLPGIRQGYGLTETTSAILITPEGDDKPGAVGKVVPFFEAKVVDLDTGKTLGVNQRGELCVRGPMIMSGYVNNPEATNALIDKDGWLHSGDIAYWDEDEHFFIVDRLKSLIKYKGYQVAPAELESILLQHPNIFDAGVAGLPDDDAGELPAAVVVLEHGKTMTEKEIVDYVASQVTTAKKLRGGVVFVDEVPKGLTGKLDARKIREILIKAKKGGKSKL
Chain of Streptavidin (Streptomyces avidinii) (P22629 whole entry, looked up): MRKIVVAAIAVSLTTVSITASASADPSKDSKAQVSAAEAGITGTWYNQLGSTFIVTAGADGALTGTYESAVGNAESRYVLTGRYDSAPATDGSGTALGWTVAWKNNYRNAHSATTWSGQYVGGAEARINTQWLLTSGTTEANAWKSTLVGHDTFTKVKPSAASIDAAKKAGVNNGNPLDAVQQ
Chain of Focal adhesion kinase 1 (Homo sapiens) (Q05397 whole entry, looked up): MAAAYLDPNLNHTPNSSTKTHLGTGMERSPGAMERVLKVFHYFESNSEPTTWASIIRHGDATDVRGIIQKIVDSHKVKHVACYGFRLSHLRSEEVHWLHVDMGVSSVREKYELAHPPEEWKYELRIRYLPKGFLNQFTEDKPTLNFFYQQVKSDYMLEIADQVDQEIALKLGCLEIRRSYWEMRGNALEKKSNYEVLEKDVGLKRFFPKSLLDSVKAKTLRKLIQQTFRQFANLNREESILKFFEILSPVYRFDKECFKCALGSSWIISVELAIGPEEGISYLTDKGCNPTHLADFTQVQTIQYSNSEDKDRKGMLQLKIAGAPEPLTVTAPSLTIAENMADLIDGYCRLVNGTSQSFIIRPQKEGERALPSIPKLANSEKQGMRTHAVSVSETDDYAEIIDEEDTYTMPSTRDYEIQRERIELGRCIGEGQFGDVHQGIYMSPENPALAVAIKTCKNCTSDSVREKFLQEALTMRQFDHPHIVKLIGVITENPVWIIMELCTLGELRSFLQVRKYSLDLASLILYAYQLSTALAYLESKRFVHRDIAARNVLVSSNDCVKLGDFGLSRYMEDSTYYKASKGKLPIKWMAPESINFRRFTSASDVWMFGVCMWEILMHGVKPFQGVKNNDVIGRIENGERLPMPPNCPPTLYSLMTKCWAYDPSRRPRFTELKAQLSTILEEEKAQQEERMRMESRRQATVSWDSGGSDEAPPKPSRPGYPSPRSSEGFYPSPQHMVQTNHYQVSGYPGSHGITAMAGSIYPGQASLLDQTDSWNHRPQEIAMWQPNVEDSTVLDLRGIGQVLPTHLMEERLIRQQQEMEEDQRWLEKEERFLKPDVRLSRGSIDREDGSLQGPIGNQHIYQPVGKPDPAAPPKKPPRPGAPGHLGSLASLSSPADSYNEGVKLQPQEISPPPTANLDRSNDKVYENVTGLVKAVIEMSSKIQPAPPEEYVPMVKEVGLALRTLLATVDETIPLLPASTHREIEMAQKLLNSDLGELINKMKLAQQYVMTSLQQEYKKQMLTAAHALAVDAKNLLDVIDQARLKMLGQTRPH
Chain of Fibroblast growth factor 2 (Homo sapiens) (P09038 whole entry, looked up): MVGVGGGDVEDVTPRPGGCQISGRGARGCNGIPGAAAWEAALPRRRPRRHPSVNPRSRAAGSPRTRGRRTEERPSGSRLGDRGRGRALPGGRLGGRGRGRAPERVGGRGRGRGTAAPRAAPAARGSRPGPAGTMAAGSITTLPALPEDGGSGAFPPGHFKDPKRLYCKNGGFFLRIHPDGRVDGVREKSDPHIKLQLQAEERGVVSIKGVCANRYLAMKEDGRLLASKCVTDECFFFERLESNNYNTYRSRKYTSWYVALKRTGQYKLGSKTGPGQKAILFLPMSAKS
Chain of Torsin-1A (Homo sapiens) (O14656 whole entry, looked up): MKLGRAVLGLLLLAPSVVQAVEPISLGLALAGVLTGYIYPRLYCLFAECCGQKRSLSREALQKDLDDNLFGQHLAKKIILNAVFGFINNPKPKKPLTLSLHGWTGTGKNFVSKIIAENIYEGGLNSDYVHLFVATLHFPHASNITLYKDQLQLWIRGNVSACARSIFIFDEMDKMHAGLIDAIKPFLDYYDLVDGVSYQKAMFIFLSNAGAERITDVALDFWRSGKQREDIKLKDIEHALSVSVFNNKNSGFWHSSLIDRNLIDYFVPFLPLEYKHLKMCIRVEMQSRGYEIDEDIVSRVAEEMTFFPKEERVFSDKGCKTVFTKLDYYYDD
Chain of Follistatin (Homo sapiens) (P19883 whole entry, looked up): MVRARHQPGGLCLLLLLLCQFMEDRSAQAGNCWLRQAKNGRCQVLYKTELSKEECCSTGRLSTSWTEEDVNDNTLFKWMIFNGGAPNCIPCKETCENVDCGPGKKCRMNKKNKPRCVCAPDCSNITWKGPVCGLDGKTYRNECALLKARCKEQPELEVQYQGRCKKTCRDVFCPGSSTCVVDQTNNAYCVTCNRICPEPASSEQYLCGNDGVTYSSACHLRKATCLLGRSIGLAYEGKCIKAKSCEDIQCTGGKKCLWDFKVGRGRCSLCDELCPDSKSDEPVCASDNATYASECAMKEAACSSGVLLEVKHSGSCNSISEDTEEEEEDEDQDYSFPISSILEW

Compound	composite z-score [1]	composite z-score [2]	composite z-score [3]	composite z-score [4]	composite z-score [5]	composite z-score [6]	z-score [7]	composite z-score (Lefty1)	composite z-score [8]	z-score [9]	composite z-score [10]	z-score [11]	z-score [12]	z-score [13]	z-score [14]	composite z-score [15]	composite z-score [16]	composite z-score (Torsin-1A (Homo sapiens) [17])	composite z-score (Torsin-1A (Homo sapiens) [18])	composite z-score [19]
COCCOC(=O)N1C(=O)[C@@]2(c3cc(C#CCC(C(=O)OC)C(=O)OC)ccc31)[C@H](C(=O)N1CCCCCCC1)[C@H]1C(=O)O[C@H](c3ccccc3)[C@H](c3ccccc3)N1[C@@H]2c1ccc(O)cc1	2.63	1.16	0.598	0.59	1.07	1.5	-0.909	0.972	1.13	0.414 (inactive)	0.735	-4.08 (inactive)	-0.754 (inactive)	-0.882 (inactive)	-0.807 (inactive)	1.22	1.22	1.41	1.41	1.62
COC(=O)c1ccc(OC)c(/C=C\CC(CCc2ccccc2)OC(C)=O)c1 (stereo not given)	-0.281	-0.133	0.377	-0.177	0.457	-0.293	0.293	0.222	0.476	-0.558 (inactive)	-0.526	-0.785 (inactive)	0.245 (inactive)	1.04 (inactive)	-0.0403 (inactive)	0.245	-0.182	-0.813	-0.152	0.482
C=CCOc1ccc([C@@H]2CC=C(C(=O)OCC)[C@H](c3cccc(Br)c3)N2S(=O)(=O)c2ccc(C)cc2)cc1	-0.296	0.0511	-0.209	-0.161	0.199	-0.0901	3.89	-0.109	0.268	0.594 (inactive)	0.141	-4.43 (inactive)	0.681 (inactive)	-0.424 (inactive)	0.165 (inactive)	0.414	-0.0831	0.0699	0.307	0.0537
COCCCNC(=O)[C@@]1(Cc2ccccc2CN=[N+]=[N-])N=C(c2ccc(OCCCO)cc2)O[C@H]1c1ccccc1N=[N+]=[N-]	2.29	1.19	0.543	0.931	1.35	1.18	3.53	0.0538	1.2	-4.87 (inactive)	1.08	-4.47 (inactive)	-0.867 (inactive)	-0.207 (inactive)	-0.834 (inactive)	1.37	0.786	0.0556	0.516	0.341
